# Laboratory results reported in article PMC5540273 (PLoS ONE, 2017).
# System: T1, YANK2
# T1 construct: gene STK32B
# Settings: concentration: 1 μM, replicates: in singlicate; n = 1
# 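Further: KINOMEscan kinase panel screen.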
row,SMILES,%Inh
1,Cc1ccc(-c2nc(Nc3ccncc3)c3ccccc3n2)s1 [GSK189015],12%
2,CNc1nc(-c2ccc3c(N)n[nH]c3c2)cc(N2C[C@@H](C(=O)NC3CCCCC3)OC[C@H]2C)n1 [GSK2375584],2%
3,Cn1cnc2c(N)ncnc21 [SKF-97623],0%
4,Fc1ccc(-c2nc[nH]c2-c2ccncc2)cc1 [SB-217360],28%
5,COc1cccc(NC(=O)Nc2ccc(C)c(-c3ccc(C(=O)Nc4ccncc4)cc3)c2)c1 [GSK1398474],0%
6,Nc1ncnc2occ(-c3ccc4c(c3)CCN4C(=O)Cc3cc(F)ccc3F)c12 [GSK2645446],0%
7,COc1ccc(CSc2nnc(-c3ccc4nccn4c3)o2)cc1C(F)(F)F,8%
8,Cc1cccc2c(-c3ccncn3)c(-c3ccc(F)cc3)nn12 [GW515532],41%
9,Cc1ccccc1-c1cc(-c2c[nH]nc2-c2ccccn2)ccn1 [GW680061],0%
10,CCCCc1nn2ncccc2c1-c1ccnc(NC2CC2)n1 [GW684374],3%
11,CCn1c(-c2ccccc2)nc2cnccc21 [SB-733416],0%
12,Cn1cncc1-c1cc2c(Nc3ccc(OCc4ccccc4)cc3)ncnc2cn1 [GW281179],0%
13,Cc1c(Cn2c3ccccc3n3c(=O)cc(N4CCOCC4)nc23)cccc1C(F)(F)F [GSK2306394],0%
14,CS(=O)(=O)CCNCc1nc(-c2ccc3ncnc(Nc4ccc(OCc5ccccc5)c(Cl)c4)c3c2)cs1.Cl [GW582764],0%
15,COC(=O)C(NC(=O)NC1CCN(c2ccnc(Nc3ccc(F)cc3)n2)C1)c1ccccc1 (stereo not shown) [GSK1379712],0%
16,Cc1ccc(NC(=O)Nc2ccc(Cl)c(C(F)(F)F)c2)cc1-c1ccc(C(=O)Nc2ccncc2)cc1 [GSK1398470],0%
17,COc1ccc(-c2coc3ccc(-c4nnc(C)o4)cc23)cc1,9%
18,COC(=O)c1cccc(NC(=O)NC2CCN(c3ccnc(Nc4ccc(OC)cc4)n3)C2)c1 (stereo not shown) [GSK1379746],0%
19,CC(=O)c1c(C)c2cnc(Nc3ccn(C)n3)nc2n(C2CCCC2)c1=O,0%

row,SMILES,%Inh
1,CC(=O)c1c(C)c2cnc(Nc3ccc(N4CCNCC4)cn3)nc2n(C2CCCC2)c1=O,0%
2,CNC(=O)c1ccc(C)c(-n2c(C)cc(OCc3ccc(F)cc3F)c(Br)c2=O)c1,0%
3,FC(F)(F)c1ccccc1-c1cc(-c2c[nH]nc2-c2ccccn2)ccn1 [GW679396],18%
4,CCn1c(-c2c(N)noc2C)nc2cnccc21 [SB-737856],0%
5,Fc1ccc(-c2nn3cccc(F)c3c2-c2ccncc2)cc1 [GW475620],46%
6,CS(=O)(=O)Cc1ccc(Nc2nccc(-c3c(-c4cccc(NC(=O)C5CCCCC5)c4)nn4ncccc34)n2)cc1 [GSK350559],13%
7,CC(C)c1cc(-c2ccc3c(N)n[nH]c3c2)nc(N)n1 [GSK2250882],0%
8,Nc1cccc(-c2ccc3c(N)n[nH]c3c2)n1 [GSK2192730],0%
9,COc1nccc(-c2c(-c3ccc(F)cc3)ncn2CCCN2CCOCC2)n1 [SB-282852],0%
10,Cc1ccc(NC(=O)Nc2ccccc2)cc1-c1ccc(C(=O)Nc2ccncc2)cc1 [GSK1398471],5%
11,O=C(Nc1n[nH]c2nc(-c3cccs3)c(Br)cc12)C1CC1 [SB-735297],11%
12,O=C(Nc1n[nH]c2nc(-c3cccs3)c(Br)cc12)C1CCCC1 [SB-743341],15%
13,O=c1cc(N2CCOCC2)nc2n(Cc3ccccc3F)ccn12 [GSK2297428],0%
14,Cl.Cl.Cl.N#Cc1ccc(CCNc2nccc(-c3cccc(CN4CCNCC4)c3)n2)cc1 [GSK2137462],0%
15,CSc1ccc(-c2nc3n(c2-c2ccncc2)CCC3)cc1 [SKF-105561],6%
16,Cc1ccc(NC(=O)Nc2ccccc2F)cc1-c1ccc(C(=O)Nc2ccncc2)cc1 [GSK1398477],12%
17,CCc1ccc(-c2ccc3c(c2)-c2n[nH]cc2S(=O)(=O)N3C)cc1,0%
18,COc1ccc(Nc2nccc(N3CCC(NC(=O)c4cc5ccccc5s4)C3)n2)cc1 (stereo not shown) [GSK1379738],6%
